Screens (PubChem)
mHTT CaM bind = inhibitors of human mutant huntingtin-calmodulin interaction; P42858; AlphaScreen His-mHTT/GST-CaM binding, luminescence; inhibition, % at 15 µM; 190,000 compounds, 3.6% hits
Pf apPOL block = Pf-apPOL DNA polymerase inhibition. AID 1794808. 210,000 compounds, 0.25% hits. Recombinant Pf-apPOL, molecular beacon fluorescence, 1.5 h. inhibition, % at 10 µM
Numbers stand for hits; 0 = inactive; - = no result given; ! = not active in a repeat. A selection: hits, their analogues and other compounds. The true share with any hit is near 3.5%. Rule as the data show it: active = inhibition above about 50%; inactive = the rest.

SMILES	mHTT CaM bind	Pf apPOL block
COc1cc(/C=C(\C#N)c2nc3ncc(Br)cc3[nH]2)ccc1O	55	0
Cc1ccc2nc3c(C(=O)N4CCN(Cc5ccccc5)CC4)cccn3c(=O)c2c1	83.6	0
O=c1[nH]c2c(=O)[nH]c(=S)[nH]c2nc1C=C(O)c1ccccc1	-	90
N#Cc1nc(COc2ccc(Br)cc2)oc1N1CCCCC1	51	0
Nc1ccc2[nH]c3ccccc3c2c1	99	0
Cn1nc([N+](=O)[O-])nc1Sc1nc2ccccc2n1C	0	0
Cc1c(Cl)cccc1S(=O)(=O)NCCC1CCN(C(=O)c2ccccc2)CC1	53	0
O=C1NC(=Nc2ccccn2)SC1Cc1cccc(C(F)(F)F)c1 (centres undefined)	0	0
O=C(O)CCCC(=O)Nc1nccs1	0	0
Cc1ccc(NC(=O)CC2Nc3cc(C)c(C)cc3NC2=O)c(Br)c1 (centres undefined)	64!	0
COc1cccc(CNC(=O)c2cn3cc(Cl)ccc3n2)c1	0	0
O=C(NCc1ccc(Cl)cc1)C1CCCN(C(=O)c2cccc(C(F)(F)F)c2)C1 (centres undefined)	0	0
O=C(Nc1cccc2cccnc12)C(=O)Nc1cccc2cccnc12	0	0
O=C(CN1CCN(C2c3ccccc3-c3ccccc32)CC1)Nc1ccc2c(c1)OCCO2	58	0
Cc1ccc(Cc2nnc(-c3ccc(N)cc3)o2)cc1	0	0
CCOc1cc(/C=C2/SC(=O)NC2=O)cc([N+](=O)[O-])c1O	0	0
COc1ccc(CNS(=O)(=O)c2ccc3[nH]c4c(c3c2)CCCCC4)cc1	97	0
CCOC(=O)C(C)Oc1ccc2c(c1)OC(=Cc1ccc(Cl)cc1)C2=O (centres undefined)	0	0
CCCN1CCN(c2ccc(-c3nc(-c4cccc(F)c4)no3)cn2)CC1	0	0
O=C1c2ccccc2-c2onc3c(Br)cc(O)c1c23	58	0
CCN(CC)CCNS(=O)(=O)c1c(C)c(C)cc2nsnc12	0	0
COc1ccc(/C=C2/C(=O)N(c3ccc(Cl)c(Cl)c3)N=C2C)cc1Br	0	0
O=C(CSc1nnc(-c2ccco2)o1)Nc1cccc([N+](=O)[O-])c1	0	0
CCOc1ccc(NC(=O)CN(C)S(=O)(=O)c2ccc(Cl)cc2)cc1	0	0
CC1(C)Oc2ccc(Cl)cc2C2CC(c3ccc(F)cc3)=NN21 (centres undefined)	0	0
SMILES	mHTT CaM bind	Pf apPOL block
COc1ccc(C2C3=C(CC(C)(C)CC3=O)N=C3c4ccccc4C(=O)C32)cc1OC (centres undefined)	64	0
COc1ccc(C(C#N)N2N=C(C)CC2c2ccccc2)cc1OC (centres undefined)	0	0
COc1ccc(-c2c(NC(=O)CCc3ccccc3)n[nH]c2C)cc1	0	0
COc1ccc(C)cc1NC(=O)C1CCN(S(=O)(=O)c2ccc(Cl)cc2)CC1	0	0
O=c1[nH]n(-c2cccc(Br)c2)c(O)c1C=C1C=Nc2ccccc21	0	0
COCCN=C1Nc2ccccc2NC12CCCN(C(=O)c1n[nH]c3ccccc13)C2 (centres undefined)	76	0
O=C(Nc1ccc2c(c1)C1C=CCC1C(C(=O)O)N2)c1ccc(Cl)cc1Cl (centres undefined)	94	0
O=C(Cc1c(C(=O)O)[nH]c2ccccc12)Nc1ccc(F)c(Cl)c1	0	0
COc1cc([N+](=O)[O-])ccc1NC(=O)CC1CCCCC1	0	0
O=C1CSC(c2cn(-c3ccccc3)nc2-c2cc3ccccc3oc2=O)N1CC1CCCO1 (centres undefined)	58	0
CC(C)CC(C(=O)Nc1nc2ccccc2s1)N1C(=O)c2ccccc2C1=O (centres undefined)	99	0
Cc1cccc2c(C3CCN(C(=O)c4ccccc4OC(F)(F)F)CC3)c[nH]c12	100.0	0
CCOc1cc(N2CCOCC2)c(OCC)cc1N	53	0
COC(=O)Oc1ccc2c(=O)c(-c3ccccc3Cl)coc2c1	61!	0
Nc1c(C(=O)Nc2ccc(Cl)c(Cl)c2)sc2[nH]c(=O)c(C(=O)O)cc12	0	0
O=C1S/C(=C\c2ccc(F)cc2)C(=O)N1CNc1ccccc1	57	0
CCCCN1C(=O)CN(C2CCCCC2)C(=O)C1c1ccc(OC(C)C)c(OC)c1 (centres undefined)	0	0
O=C(Nc1ccc(F)cc1)c1ccc(-c2cccc(F)c2)nc1	0	0
COc1ccccc1N1CCN(CCNC(=O)c2ccsc2)CC1	0	0
CC(C)c1noc(-c2cccnc2N2CCCN(C(=O)c3cc(F)cc(F)c3)CC2)n1	0	0
COc1ccc(C)cc1NC(=O)Cn1ccc2c(=O)[nH]ccc21	0	73
O=C(c1cccnc1)N1CCC(n2nc(-c3ccsc3)ccc2=O)CC1	0	0
O=C1NC(=O)C2C3C=CC(C3=C(c3ccccc3)c3ccccc3)C12 (centres undefined)	57.0	0
c1cc2c3c(cccc3c1)NC1(CCCCCC1)N2	52.5	-
Cc1ccc(N(Cc2ccc(C(=O)Nc3ccccc3Cl)cc2)S(C)(=O)=O)cc1C	0	0
SMILES	mHTT CaM bind	Pf apPOL block
Cc1ccc(C)c(OCC(=O)NCCc2ccccc2)c1C	0	0
CCOc1ccccc1NC(=O)c1c[nH]c(=O)n(-c2ccc(F)cc2)c1=O	72.4	0
Cc1occc1C(=O)Nc1sc(C)c(C)c1C(N)=O	0	0
C=CCNC(=O)C1Cc2ccccc2N2CCN(c3cc(Cl)ccc3OC)CC12 (centres undefined)	54.9	0
Nc1ccc(-c2cc(-c3ccccc3)nc(-c3ccc(N)cc3)n2)cc1	0	0
COc1ccccc1C1CC(c2ccc(C)cc2)=NN1C(=O)CN1CCCCC1 (centres undefined)	0	0
O=C(NCc1[nH]nc2ccccc12)C1CC(=O)N(c2cccc(Cl)c2)C1 (centres undefined)	0	0
N#CC1=C(N)OC2=C(C(=O)CC(c3ccccc3)C2)C1c1c[nH]c2ccccc12 (centres undefined)	58.1	0
COC(=O)c1cc(Br)cc2ccccc12	0	64
CCOC(=O)Oc1ccc2c(=O)c(Oc3ccccc3Cl)coc2c1	0	0
O=S(=O)(c1c(F)cccc1F)N(CCc1ccc(F)cc1)C[C@@H](O)COCc1ccccc1	99.2	0
Cc1nccn1CC(C)C(=O)O (centres undefined)	0	0
COc1cccc2c1C(=O)c1c(O)c3c(c(O)c1C2=O)CC(O)(C(=O)CO)CC3OC1CC(N)C(O)C(C)O1 (centres undefined)	-	0
Cc1nc(C)c(-c2nc(-c3ccc(Oc4ccccc4)cc3)no2)s1	0	0
CC12CC(=O)C(C)(C1)C1C(=O)N(c3ccccc3Cl)C(=O)C12 (centres undefined)	0	0
COc1ccc(C2CC(=O)C3=C(C2)Nc2ccccc2NC3c2ccccc2Br)cc1 (centres undefined)	0	0
CN(C)C=CC(=O)C=Cc1ccc(Cl)cc1Cl	-	0
Cc1cc(C)nc(SCC(O)CN=Cc2ccc(N(C)C)cc2)n1 (centres undefined)	0	0
Cc1cccc2nnc(N3CCN(C(=O)c4cccs4)CC3)n12	0	0
Cc1cc(C)c(S(=O)(=O)Nc2ncccn2)c(C)c1	0	0
COc1cccc(CNc2ccc3c(c2)ncn3C)c1O	0	0
CC(C)c1c(C(=O)N2CCN(C)CC2)c(C2CC2)nn1-c1ccccc1	0	0
